Results: PubChem BioAssay

Experiment: circadian clock period modulators, cell-based, LOPAC library, luminescence reporter (AID 2774);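 further: values are relative to mean of DMSO wells on each plate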
Conditions: circadian reporter cells, at 7 µM, actives lie on both sides; call rule not given here

Period change, inactive:
CN1C2CCC1CC(NC(=O)c1nn(C)c3ccccc13)C2 (configuration not stated) 0.265 h
CCCn1c(=O)c2[nH]c(-c3ccc(OCC(=O)Nc4ccc(C#N)cc4)cc3)nc2n(CCC)c1=O 0.13 h
C/C=C1\C(=O)CC2C3CCC4=CC(=O)CC[C@]4(C)C3CC[C@]12C (some centres not stated) 0.03 h
CCCCN1CCC(COC(=O)c2cc(Cl)c(N)c3c2OCCO3)CC1 -0.095 h
N#CC(Cc1ccc(O)c(O)c1)C(=O)N1CCc2ccccc21 (configuration not stated) 0.025 h
NC(=NCCC[C@H](N)C(=O)O)NO -0.09 h
CCN(CC)C(C)C(=O)N1c2ccccc2Sc2ccccc21 (configuration not stated) 0.095 h
Nc1ncnc2c1ncn2[C@@H]1O[C@H](C(=O)NC2CC2)[C@H](O)C1O (some centres not stated) -0.165 h
O=C(O)CCCCCC[C@H]1C(=O)NC(=O)N1CC[C@@H](O)C1CCCCC1 0.18 h
Cc1c(C)c2c(c(C)c1O)CCC(C)(CN1CCN(c3cc(N4CCCC4)nc(N4CCCC4)n3)CC1)O2 (configuration not stated) 0.14 h
OC[C@H]1O[C@@H](n2cnc3c(Nc4ccccc4)ncnc32)C(O)[C@H]1O (some centres not stated) -0.12 h
COC(=O)c1c(-c2cc(OC)c(OC)c(OC)c2)c2ccc(OCc3ccccn3)cc2c(=O)n1-c1ccc(N)cc1 0.015 h
O=C(O)CCC(NC(=O)c1ccccc1C(=O)O)C(=O)O (configuration not stated) -0.08 h
NC(=NCc1ccc(Cl)c(Cl)c1)NC(=O)c1nc(Cl)c(N)nc1N 0.175 h
CC(C)C[C@H](N)CSSC[C@@H](N)CC(C)C -0.095 h
COc1cc(C(O)CO)ccc1O (configuration not stated) (tested in a mixture with another compound) 0.16 h
OC[C@H]1O[C@@H](n2cnc3c(NCCc4ccccc4)ncnc32)C(O)[C@H]1O (some centres not stated) 0.19 h
Cc1cc(C)c(NC(=O)C[C@H](CC(=O)O)c2cccc3ccccc23)c(C(=O)N2CCC3(CCCC3)CC2)c1 0.275 h
CCNC(=O)C1OC(n2cnc3c(NCc4ccccc4)ncnc32)C(O)C1O (configuration not stated) 0.1 h
CCCNC[C@H](O)COc1ccccc1C(=O)CCc1ccccc1 0.08 h
Cc1cc(N)c2ccccc2[n+]1CCCCCCCCCCCCCC[n+]1c(C)cc(N)c2ccccc21 0.11 h
NCCCCNS(=O)(=O)c1cccc2c(Cl)cccc12 0.09 h
O=C(Cc1ccc(Cl)c(Cl)c1)OCCN1CCCC1 -0.095 h
N=C1Sc2ccccc2C2=NCCCN12 -0.035 h
CCn1cc(C(=O)O)c(=O)c2ccc(Cc3ccccc3)nc21 -0.035 h
NC(N)=NCCSSCCN=C(N)N 0.065 h
C[C@@H](NC(=O)/C(C#N)=C/c1ccc(O)c(O)c1)c1ccccc1 0.095 h
